Laboratory results from PubChem BioAssay.
Records with an inconclusive call do not appear. The source made the active and inactive calls.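 Rule for the calls, unless noted: active = RAM network inhibition above 8.4% in each of two replicates, 3 SD over the compound average; inconclusive = above 8.4% inhibition in only one replicate; inactive = 8.4% inhibition or less in each replicate.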

Columns and labels:
[1] = reducers of endogenous Her2 protein level, primary screen, SKBR3 breast tumor cells, AlphaScreen, ATP viability (AID 461;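 active = Her2 level under about 52% in both replicate screens, with viability over 70% of control, limit read from the data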;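 for Her2 level: lower value means less Her2 protein in the cells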;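 for viability: percent of carrier control wells set as 100% viability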); conditions: 18-24 h, measured here: SKBR3 viability, ATP luminescence, at 10 µM
[2] = biological target: Receptor tyrosine-protein kinase erbB-2 (Homo sapiens) (UniProt P04626); assay: as above; conditions: 18-24 h, at 10 µM, stronger effect = lower value
[3] = SK-BR-3 cell growth inhibitors, pilot screen, 24 h, human (AID 572;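 active = viability at or below 10% of carrier control in both of two separate runs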;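 note: compound exposure lasted between 18 and 24 h rather than exactly 24 h; 100% = carrier-treated control wells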); conditions: SK-BR-3 viability, CellTiter-Glo luminescence, at 10 µM, stronger effect = lower value
[4] = HUVEC growth inhibition – cell-based, human, primary screen (AID 575;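 active = viability at or below 30% in both replicate assays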;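 note: 100% = median of untreated cell wells with 0.1% DMSO on each plate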); conditions: HUVEC proliferation, CellTiter-Glo luminescence, 72 h; at 10 µM; stronger effect = lower value
[5] = reversal of MRP1-mediated doxorubicin resistance, pilot screen, H69AR cells, doxorubicin co-treatment (AID 601;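 active = viability loss from added drug above about 55%, and viability with drug at most 40%, in both replicates, limit read from the data, passing the limit was not always enough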); conditions: CellTiter-Glo, 72 h, at 10 µM; for differential viability (reversal): stronger effect = higher value
[6] = 384-well plate pilot, post-Golgi transport modulator project, inhibition of yeast transport mutant growth (AID 636; in the data active = inhibition above about 31%); conditions: absorbance 615 nm, about 18 h, stronger effect = higher value
[7] = growth suppression of yeast trafficking mutant, preliminary HTS, modulators of trafficking downstream of Golgi apparatus project, 1536-format plate, OD 615 nm (AID 637; in the data active = inhibition above about 30%); conditions: yeast transport mutant growth, absorbance 615 nm, 18 h; stronger effect = higher value
[8] = OD615 S. cerevisiae growth inhibition, permissive medium, pilot counter-assay, permissive growth control for S. cerevisiae lifespan shortening project (AID 705;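 active = growth inhibition above 25% in both replicates, a cutoff set 3 SD above the mean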); conditions: OD615, 24 h, at 10 µM, stronger effect = higher value
[9] = Restrictive medium S. cerevisiae growth inhibition, OD615, pilot screen of yeast lifespan reduction project, restrictive growth control (AID 706;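 active = growth inhibition above a set limit, 3 SD over mean compound inhibition, in both replicates, cut at about 43% in these data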;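 note: modified DeaD lifespan yeast strain shifted to restrictive glucose medium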); conditions: OD615, 48 h, at 10 µM, stronger effect = higher value
[10] = viability gain of MRP-1-high H69AR cells under doxorubicin, pilot screen, MRP-1 activator project, CellTiter-Glo, duplicate (AID 807;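 active = viability increase at or above a cutoff of the median across tested compounds plus 3 SD, cut at about 8.5% in these data, passing the limit was not always enough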;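 note: compound pretreatment 18-22 h then 72 h combined with doxorubicin; 0% = doxorubicin alone and 100% = vehicle without doxorubicin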); conditions: H69AR viability with doxorubicin, CellTiter-Glo luminescence; at 10 µM; stronger effect = higher value
[11] = growth suppression of beta-catenin knockout HCT116, pilot screen, human colon tumor cells (AID 823;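 active = cell viability at or below a set limit in both duplicate runs, the limit being the all-compound median minus 4 SD, cut at about 23% in these data, passing the limit was not always enough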;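 note: 0% = wells killed by 20 µM Hyamine and 100% = untreated DMSO cell wells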); conditions: CellTiter-Glo, 60 h, at 10 µM, stronger effect = lower value
[12] = growth suppression of PTEN-deleted HCT116, pilot screen, cell-based, HCT116 clonal line, CellTiter-Glo (AID 824;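 active = viability at or below 27.92% in each of two runs, the all-compound median minus 4 SD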;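 note: 0% = 20 µM Hyamine control and 100% = vehicle cell control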); conditions: 60 h, at 10 µM, stronger effect = lower value
[13] = inhibitors of the yeast RAM network, pilot screen, dse1pr::URA3 reporter, 5-FOA selection (AID 869;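 active = inhibition over a set limit, the all-compound mean plus 3 SD, in both replicate runs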;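 note: 0% = DMSO wells with no growth and 100% = 10 µM 1-NA-PP1 with full growth; RAM network block rescues cells from 5-FOA so hits raise OD615 growth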); conditions: S. cerevisiae dse1pr::URA3 5-FOA growth, OD615, 2 d; at 10 µM; stronger effect = higher value; strain carries analog-sensitive mutant Cbk1 kinase
[14] = RAM signaling pathway blockade in yeast – S. cerevisiae, Pdr1DBD-CYC8 efflux-inhibited sensitized strain, primary screen (AID 1298);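 note: 0% = DMSO untreated cells without growth and 100% = 10 µM 1-NA-PP1 full growth; higher means more yeast growth rescued from 5-FOA killing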; conditions: S. cerevisiae cbk1-as DSE1-URA3 strain, 5-FOA growth OD615, 2 d; at 50 µM; stronger effect = higher value
[15] = growth inhibitors of H69AR lung tumor, primary screen, human, duplicate replicates (AID 580;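 active = viability at or under a set limit in both replicates, limit being median viability minus 3 SD, cut at about 48% in these data, passing the limit was not always enough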;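 note: 100% = mean luminescence of untreated wells and 0% = no signal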); conditions: H69AR lung tumor cells viability, ATP luminescence, 72 h; at 10 µM; stronger effect = lower value
[16] = H69AR cells + 2 uM doxorubicin, measured here: viability with 2 uM doxorubicin, stronger effect = lower value
[17] = H69AR cells, compound alone cytotoxicity

Sequence of Receptor tyrosine-protein kinase erbB-2 (Homo sapiens) (P04626 whole entry, looked up): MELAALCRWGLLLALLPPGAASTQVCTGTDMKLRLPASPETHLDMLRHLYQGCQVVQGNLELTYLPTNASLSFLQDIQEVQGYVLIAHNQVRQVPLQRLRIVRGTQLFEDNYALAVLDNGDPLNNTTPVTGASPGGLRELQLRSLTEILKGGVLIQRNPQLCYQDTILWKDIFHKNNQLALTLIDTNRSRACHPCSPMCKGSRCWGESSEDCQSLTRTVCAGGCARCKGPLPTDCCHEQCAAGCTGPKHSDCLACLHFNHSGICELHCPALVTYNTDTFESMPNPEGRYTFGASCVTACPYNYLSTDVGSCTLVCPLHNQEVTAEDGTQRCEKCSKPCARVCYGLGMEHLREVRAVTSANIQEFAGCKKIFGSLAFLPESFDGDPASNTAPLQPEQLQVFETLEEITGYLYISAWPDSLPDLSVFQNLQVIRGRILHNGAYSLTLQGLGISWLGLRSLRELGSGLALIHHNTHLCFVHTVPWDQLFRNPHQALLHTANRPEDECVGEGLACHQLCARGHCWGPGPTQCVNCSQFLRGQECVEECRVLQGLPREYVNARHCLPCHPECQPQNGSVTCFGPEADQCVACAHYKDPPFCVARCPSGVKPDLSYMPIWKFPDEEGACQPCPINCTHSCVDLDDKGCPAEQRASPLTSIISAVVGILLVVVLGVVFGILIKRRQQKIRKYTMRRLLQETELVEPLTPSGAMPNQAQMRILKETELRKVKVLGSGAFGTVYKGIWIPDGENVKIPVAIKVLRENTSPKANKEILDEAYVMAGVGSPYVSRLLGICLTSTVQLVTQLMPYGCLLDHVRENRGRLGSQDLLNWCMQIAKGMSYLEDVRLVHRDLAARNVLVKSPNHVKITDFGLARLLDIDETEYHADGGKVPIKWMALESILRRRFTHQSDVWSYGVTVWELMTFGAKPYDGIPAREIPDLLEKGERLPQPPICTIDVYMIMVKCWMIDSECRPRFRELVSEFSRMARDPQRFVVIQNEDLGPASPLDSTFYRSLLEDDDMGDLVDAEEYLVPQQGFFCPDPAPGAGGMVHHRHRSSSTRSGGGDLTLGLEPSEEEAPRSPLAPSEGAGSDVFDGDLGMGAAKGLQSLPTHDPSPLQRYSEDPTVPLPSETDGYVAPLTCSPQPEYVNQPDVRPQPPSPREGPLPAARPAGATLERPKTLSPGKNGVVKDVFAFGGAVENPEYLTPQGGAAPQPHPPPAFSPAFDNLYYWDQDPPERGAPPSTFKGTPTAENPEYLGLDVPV

| Compound | viability [1] [%] | Her2 level [2] | viability [3] | viability [4] | differential viability (reversal) ([5]; H69AR cells + 2 uM doxorubicin) | viability [5, 16] [%] | viability [5, 17] [%] | inhibition [6] | inhibition [7] | growth inhibition [8] | growth inhibition [9] | viability increase [10] | viability [11] | viability [12] | inhibition [13] | RAM network inhibition [14] | viability [15] |
| --- | --- | --- | --- | --- | --- | --- | --- | --- | --- | --- | --- | --- | --- | --- | --- | --- | --- |
| CNC(=O)c1ccsc1NC(=O)CN1C(=O)CCC1=O | 90 | 94% (inactive) | 90% (inactive) | 96.8% (inactive) | -22.5% (inactive) | 80.5 | 58 | -3.47% (inactive) | -0.67% (inactive) | -11.5% (inactive) | 0.46% (inactive) | -6.24% (inactive) | 104% (inactive) | 98.9% (inactive) | 1.65% (inactive) | 1.73% (inactive) | – |
| O=C(NC1(C(=O)NC2CCCCC2)CCCCC1)c1ccc2c(c1)OCO2 | 96.5 | 92.5% (inactive) | 96.5% (inactive) | 105% (inactive) | 4.42% (inactive) | 99.2 | 104 | -4.66% (inactive) | -1.27% (inactive) | -0.75% (inactive) | 10.5% (inactive) | 0.41% (inactive) | – | 87% (inactive) | 1% (inactive) | 5.37% (inactive) | 104% (inactive) |
| Oc1cccc(C=NCc2ccccc2)c1O | 78 | 82.5% (inactive) | 78% (inactive) | 67.3% (inactive) | -26% (inactive) | 77 | 51 | -0.39% (inactive) | -0.5% (inactive) | 83.7% (active) | 97.5% (active) | -3.97% (inactive) | 71% (inactive) | 72.2% (inactive) | -0.21% (inactive) | -1.18% (inactive) | – |
| CCOc1ccc(N(CC(=O)Nc2cccc(OC)c2)S(=O)(=O)c2c(C)noc2C)cc1 | 91.5 | 95% (inactive) | 91.5% (inactive) | 72.4% (inactive) | -16.7% (inactive) | 76.3 | 59.6 | -4.4% (inactive) | -7.38% (inactive) | -11.5% (inactive) | 3.05% (inactive) | -4.75% (inactive) | 71.8% (inactive) | 70.9% (inactive) | -0.41% (inactive) | 4.24% (inactive) | – |
| Cc1noc(/C=C/N(C)C)c1S(=O)(=O)N1CCCC(C(=O)N2CCCCC2)C1 (stereo not drawn) | 84 | 97% (inactive) | 84% (inactive) | 95.9% (inactive) | -3.44% (inactive) | 101 | 97.3 | 1.07% (inactive) | -7.21% (inactive) | 4.08% (inactive) | 5.73% (inactive) | – | 87.4% (inactive) | 85.2% (inactive) | 1.34% (inactive) | 5.03% (inactive) | 97.3% (inactive) |
| CN1C(=O)C(O)(CC(=O)c2ccccc2O)c2cc(Br)ccc21 (stereo not drawn) | 103 | 85.5% (inactive) | 103% (inactive) | 45.5% (inactive) | -24.3% (inactive) | 51.3 | 27 | -4.53% (inactive) | 4% (inactive) | -2.37% (inactive) | 18% (inactive) | -6.06% (inactive) | – | – | -0.67% (inactive) | -2.32% (inactive) | 27% (active) |
| Cc1c(C(=O)Nc2nnc(C(F)(F)F)s2)oc2ccccc12 | 91.5 | 81.5% (inactive) | 91.5% (inactive) | 51% (inactive) | -8.24% (inactive) | 93.1 | 84.8 | -6% (inactive) | -3.33% (inactive) | -4.23% (inactive) | 13.6% (inactive) | – | – | 65.5% (inactive) | 2.56% (inactive) | 4.2% (inactive) | 84.8% (inactive) |
| COc1ccc(C2C(C(=O)N3CCCC3)c3cc(OC)c(OC)cc3C(=O)N2C)cc1 (stereo not drawn) | 88.5 | 85.5% (inactive) | 88.5% (inactive) | 94.3% (inactive) | 0.95% (inactive) | 101 | 102 | -7.95% (inactive) | -0.63% (inactive) | -8.59% (inactive) | -0.445% (inactive) | -1.15% (inactive) | – | 92.8% (inactive) | 0.655% (inactive) | 5.28% (inactive) | 102% (inactive) |
| CC(=O)c1cccc(NC(=O)CCNS(=O)(=O)c2cccc3nsnc23)c1 | 86 | 78% (inactive) | 86% (inactive) | 95.6% (inactive) | 11.8% (inactive) | 94.5 | 106 | -6.58% (inactive) | 6.19% (inactive) | -5.2% (inactive) | -11% (inactive) | -2.11% (inactive) | – | 93.5% (inactive) | 1.73% (inactive) | 2% (inactive) | 106% (inactive) |
| COc1ccc(CCn2c(-c3ccco3)nc3ccccc3c2=O)cc1OC | 73 | 89% (inactive) | 73% (inactive) | 84.3% (inactive) | -29.2% (inactive) | 82.1 | 52.8 | -5.95% (inactive) | -0.49% (inactive) | -7.24% (inactive) | -21.7% (inactive) | -3.68% (inactive) | 54.5% (inactive) | 57.1% (inactive) | 0.935% (inactive) | 5.3% (inactive) | – |
